Among the data in PMC5700166 are binding signal values, retold here.

Common to all, as to test: protein-binding microarray (PBM); PBM: ~300 nM protein, 6 mM HEPES pH 7.8, 80 mM KCl, 0.5 mM EDTA, 0.5 mM EGTA, 6% glycerol, 35 ng/ul poly-dIdC, 1% milk, 1 h, room temperature; Ap Aiptasia and Nv Nematostella (sea anemones) / Co Capsaspora / Aq Amphimedon (sponge) / Dm Drosophila / Hu human; RHD is the Rel homology domain; high values mean tight binding
What all share (conditions): dsDNA, one strand shown

In one experiment the target is T1, GST-Ap-NF-kB RHD (Exaiptasia pallida (Aiptasia), UniProt A0A913YAJ5 2-422).
T1 sequence: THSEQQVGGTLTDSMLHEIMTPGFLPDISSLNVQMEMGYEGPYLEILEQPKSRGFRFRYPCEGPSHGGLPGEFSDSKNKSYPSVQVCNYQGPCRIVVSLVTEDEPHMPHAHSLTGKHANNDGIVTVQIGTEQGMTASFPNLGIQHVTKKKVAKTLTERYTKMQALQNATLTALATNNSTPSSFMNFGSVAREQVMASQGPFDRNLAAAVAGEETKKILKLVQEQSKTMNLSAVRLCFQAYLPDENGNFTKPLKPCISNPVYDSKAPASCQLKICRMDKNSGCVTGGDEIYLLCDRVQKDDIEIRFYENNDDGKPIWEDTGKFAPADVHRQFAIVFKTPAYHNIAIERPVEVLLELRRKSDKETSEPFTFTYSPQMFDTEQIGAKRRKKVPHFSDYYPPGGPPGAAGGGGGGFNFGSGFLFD

Experiment [1] has as its target T2, GST-Nv-NF-kB (Cys allele) (Nematostella vectensis, UniProt E5G601 2-411).
T2 sequence: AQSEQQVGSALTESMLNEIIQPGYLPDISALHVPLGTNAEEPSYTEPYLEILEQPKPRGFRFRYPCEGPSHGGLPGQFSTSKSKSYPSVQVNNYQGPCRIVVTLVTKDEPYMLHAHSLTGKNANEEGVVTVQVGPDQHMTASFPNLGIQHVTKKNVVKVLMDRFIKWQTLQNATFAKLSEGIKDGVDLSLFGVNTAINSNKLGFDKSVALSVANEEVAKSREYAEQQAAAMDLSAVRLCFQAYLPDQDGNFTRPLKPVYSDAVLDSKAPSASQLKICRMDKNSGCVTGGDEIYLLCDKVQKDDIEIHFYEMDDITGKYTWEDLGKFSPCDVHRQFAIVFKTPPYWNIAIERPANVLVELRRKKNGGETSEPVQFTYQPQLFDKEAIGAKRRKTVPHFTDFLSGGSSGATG

The target of experiment [2] is T3, GST-Nv-NF-kB (Ser allele) (Nematostella vectensis, UniProt A7UNT2 2-411).
T3 sequence: T2 sequence with Q21R, C66S, S207N, E215Q, V217A, E225K, A268E, D399E

The next experiment has as its target T4, GST-Co-NF-kB (Capsaspora owczarzaki, UniProt F1ARL5 200-546).
T4 sequence: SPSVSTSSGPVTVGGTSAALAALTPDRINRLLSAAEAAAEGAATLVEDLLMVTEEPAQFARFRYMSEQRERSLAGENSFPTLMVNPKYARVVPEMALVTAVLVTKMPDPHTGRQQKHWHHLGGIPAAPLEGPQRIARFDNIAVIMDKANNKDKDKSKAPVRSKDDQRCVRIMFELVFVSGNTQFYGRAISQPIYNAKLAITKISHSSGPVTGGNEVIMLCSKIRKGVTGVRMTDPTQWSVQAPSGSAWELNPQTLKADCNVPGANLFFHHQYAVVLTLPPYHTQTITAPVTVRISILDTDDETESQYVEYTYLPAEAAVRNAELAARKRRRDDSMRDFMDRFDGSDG

Another experiment deals with T5, GST-Dm-Relish (Drosophila melanogaster, UniProt Q94527 99-473).
T5 sequence: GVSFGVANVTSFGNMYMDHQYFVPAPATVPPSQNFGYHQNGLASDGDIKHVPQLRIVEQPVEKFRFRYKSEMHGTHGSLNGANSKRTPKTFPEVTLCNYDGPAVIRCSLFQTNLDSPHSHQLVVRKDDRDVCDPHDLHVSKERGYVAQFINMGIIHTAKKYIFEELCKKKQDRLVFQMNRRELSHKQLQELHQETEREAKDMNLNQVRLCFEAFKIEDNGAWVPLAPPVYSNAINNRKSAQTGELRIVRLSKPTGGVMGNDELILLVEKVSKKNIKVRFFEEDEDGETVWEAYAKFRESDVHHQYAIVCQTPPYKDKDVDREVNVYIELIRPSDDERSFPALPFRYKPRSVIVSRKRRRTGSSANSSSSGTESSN

A further experiment has as its target T6, GST-Aq-NF-kB (Amphimedon queenslandica, UniProt A9Y5G7 2-389).
T6 sequence: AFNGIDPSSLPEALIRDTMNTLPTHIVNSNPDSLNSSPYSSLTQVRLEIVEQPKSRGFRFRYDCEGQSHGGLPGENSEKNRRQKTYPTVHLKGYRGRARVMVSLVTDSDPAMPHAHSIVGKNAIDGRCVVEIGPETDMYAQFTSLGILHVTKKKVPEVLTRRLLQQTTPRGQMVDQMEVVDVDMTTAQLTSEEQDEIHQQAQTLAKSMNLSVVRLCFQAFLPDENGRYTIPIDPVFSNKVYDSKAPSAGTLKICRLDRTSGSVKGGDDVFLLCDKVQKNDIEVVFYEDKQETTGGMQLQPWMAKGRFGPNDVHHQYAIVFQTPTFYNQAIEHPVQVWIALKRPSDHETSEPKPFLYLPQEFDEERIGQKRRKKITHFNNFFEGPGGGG

The next experiment concerns the target GST-Hu-p50 (Homo sapiens, UniProt P19838 7-356).

Where a chain is given by its changes, count along the chain named.

Chain of GST-Hu-p50 (P19838 7-356): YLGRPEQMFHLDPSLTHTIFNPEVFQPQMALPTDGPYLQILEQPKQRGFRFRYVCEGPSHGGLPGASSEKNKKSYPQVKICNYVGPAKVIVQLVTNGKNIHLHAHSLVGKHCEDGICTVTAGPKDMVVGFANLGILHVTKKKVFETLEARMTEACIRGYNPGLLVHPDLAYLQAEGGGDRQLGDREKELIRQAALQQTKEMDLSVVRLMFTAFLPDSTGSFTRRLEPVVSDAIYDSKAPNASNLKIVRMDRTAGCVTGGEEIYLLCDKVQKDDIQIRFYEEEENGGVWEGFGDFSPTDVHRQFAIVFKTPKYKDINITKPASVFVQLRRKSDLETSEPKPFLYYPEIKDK

For “CCGATTAACATCAGGGGGATTCATGATGTTAATCGGGTCTTGATTCGCTTGACGCTGCTG”, the binding signal in the experiment with GST-Ap-NF-kB RHD came to 8.54 z-score; in experiment [1], 7.43 z-score; in experiment [2], 8.48 z-score; in the experiment with GST-Co-NF-kB it was 5.63 z-score; with GST-Dm-Relish, 7.41 z-score; with GST-Aq-NF-kB, 6.1 z-score. Also, the binding signal with GST-Hu-p50 stood at 7.07 z-score.
Turning to “CCGATTAACATCAGGGGCATACCTGATGTTAATCGGGTCTTGATTCGCTTGACGCTGCTG”, the binding signal with GST-Ap-NF-kB RHD was found to be 3.84 z-score; in experiment [1], 4.44 z-score; in experiment [2] it was 1.94 z-score; with GST-Co-NF-kB, 1.44 z-score; with GST-Dm-Relish, 3.9 z-score; with GST-Aq-NF-kB, 6.89 z-score. Also, the binding signal with GST-Hu-p50 was 2.64 z-score.
In the case of “CCGATTAACATCAGGGGAATAACTGATGTTAATCGGGTCTTGATTCGCTTGACGCTGCTG”, the binding signal with GST-Ap-NF-kB RHD stood at 6.5 z-score; in experiment [1], 8.18 z-score; in experiment [2] it was 7.95 z-score; with GST-Co-NF-kB, 7.09 z-score; with GST-Dm-Relish, 9.39 z-score; with GST-Aq-NF-kB it was 6.98 z-score. Moreover, the binding signal with GST-Hu-p50 was determined as 5.61 z-score.
As to “CCGATTAACATCAGGGAAATACATGATGTTAATCGGGTCTTGATTCGCTTGACGCTGCTG”, the binding signal with GST-Ap-NF-kB RHD is 3.25 z-score; in experiment [1], 4.47 z-score; in experiment [2] it was 4.73 z-score; with GST-Co-NF-kB it was 4.08 z-score; with GST-Dm-Relish, 8.18 z-score; in the experiment with GST-Aq-NF-kB it was 4.87 z-score. Moreover, the binding signal with GST-Hu-p50 amounted to 3.02 z-score.
With “CCGATTAACATCACAATTTCCCCTGATGTTAATCGGGTCTTGATTCGCTTGACGCTGCTG”, the binding signal was 8.29 z-score in the experiment with GST-Ap-NF-kB RHD; 9.4 z-score in experiment [1]; 12 z-score in experiment [2]; 8.61 z-score in the experiment with GST-Co-NF-kB; 5.96 z-score in the experiment with GST-Dm-Relish; 6.69 z-score with GST-Aq-NF-kB. Also, the binding signal in the experiment with GST-Hu-p50 was found to be 6.74 z-score.
With “CCGATTAACATCACAAAATTCCCTGATGTTAATCGGGTCTTGATTCGCTTGACGCTGCTG”, the binding signal with GST-Ap-NF-kB RHD is 5.93 z-score; in experiment [1], 8.61 z-score; in experiment [2], 8.58 z-score; with GST-Co-NF-kB it was 5.01 z-score; in the experiment with GST-Dm-Relish it was 6.16 z-score; in the experiment with GST-Aq-NF-kB, 6.82 z-score. The sequence further returned a binding signal with GST-Hu-p50 of 6.04 z-score.
For “CCGATTAACATCAGGGGAATACATGATGTTAATCGGGTCTTGATTCGCTTGACGCTGCTG”, the binding signal in the experiment with GST-Ap-NF-kB RHD worked out at 6.98 z-score; in experiment [1], 8.02 z-score; in experiment [2], 7.97 z-score; with GST-Co-NF-kB, 6.18 z-score; in the experiment with GST-Dm-Relish, 6.02 z-score; in the experiment with GST-Aq-NF-kB, 5.87 z-score. Further, the binding signal with GST-Hu-p50 was 5.42 z-score.
Turning to “CCGATTAACATCAGGGGGAACTATGATGTTAATCGGGTCTTGATTCGCTTGACGCTGCTG”, the binding signal with GST-Ap-NF-kB RHD is 6.91 z-score; in experiment [1] it was 5.64 z-score; in experiment [2] it was 7.61 z-score; with GST-Co-NF-kB, 9.06 z-score; with GST-Dm-Relish it was 4.89 z-score; with GST-Aq-NF-kB it was 4.97 z-score. This sequence also registered a binding signal with GST-Hu-p50 of 5.9 z-score.
As for “CCGATTAACATCACAGATTCCCCTGATGTTAATCGGGTCTTGATTCGCTTGACGCTGCTG”, the binding signal was determined as 7.65 z-score in the experiment with GST-Ap-NF-kB RHD; 9.02 z-score in experiment [1]; 10.7 z-score in experiment [2]; 7.14 z-score with GST-Co-NF-kB; 6.17 z-score with GST-Dm-Relish; 5.96 z-score with GST-Aq-NF-kB. The sequence further displayed a binding signal with GST-Hu-p50 of 6.28 z-score.
For “CCGATTAACATCACGGAAATCCCTGATGTTAATCGGGTCTTGATTCGCTTGACGCTGCTG”, the binding signal in the experiment with GST-Ap-NF-kB RHD was determined as 4.3 z-score; in experiment [1], 3.8 z-score; in experiment [2], 2.78 z-score; with GST-Co-NF-kB, 1.09 z-score; in the experiment with GST-Dm-Relish it was 6.96 z-score; with GST-Aq-NF-kB, 6.11 z-score. Also, in the experiment with GST-Hu-p50, the binding signal was determined as 3.58 z-score.
Regarding “CCGATTAACATCAGGGGTAACCCTGATGTTAATCGGGTCTTGATTCGCTTGACGCTGCTG”, the binding signal turned out to be 4.06 z-score with GST-Ap-NF-kB RHD; 2.99 z-score in experiment [1]; 2.19 z-score in experiment [2]; 4.77 z-score with GST-Co-NF-kB; 4.12 z-score with GST-Dm-Relish; 5.1 z-score with GST-Aq-NF-kB. In the experiment with GST-Hu-p50, this sequence displayed a binding signal of 3.1 z-score.
Consider “CCGATTAACATCAGGGGGGCGCATGATGTTAATCGGGTCTTGATTCGCTTGACGCTGCTG”, for which the binding signal in the experiment with GST-Ap-NF-kB RHD worked out at 3.86 z-score; in experiment [1] it was 3.14 z-score; in experiment [2] it was 3.06 z-score; with GST-Co-NF-kB, 3.25 z-score; with GST-Dm-Relish, 4.09 z-score; with GST-Aq-NF-kB, 4.07 z-score. For the same sequence, the binding signal with GST-Hu-p50 is 4.13 z-score.
